This is an account of results in PubChem BioAssay (Tox21).

A number with no mark means an inactive call. Records with an inconclusive call do not appear. Calls of active or inactive are those of the source. Unless noted, calls come from the whole dose curve; as a rule, active = well fitted activation curve with a large enough effect in the repeat runs; inconclusive = weak or mixed curves; inactive = flat fitted curve, though single readings scatter.
% is set by controls: 0 for no effect and ±100 for the full control effect.

Androgen receptor (Homo sapiens), sequence (P10275 whole entry, looked up): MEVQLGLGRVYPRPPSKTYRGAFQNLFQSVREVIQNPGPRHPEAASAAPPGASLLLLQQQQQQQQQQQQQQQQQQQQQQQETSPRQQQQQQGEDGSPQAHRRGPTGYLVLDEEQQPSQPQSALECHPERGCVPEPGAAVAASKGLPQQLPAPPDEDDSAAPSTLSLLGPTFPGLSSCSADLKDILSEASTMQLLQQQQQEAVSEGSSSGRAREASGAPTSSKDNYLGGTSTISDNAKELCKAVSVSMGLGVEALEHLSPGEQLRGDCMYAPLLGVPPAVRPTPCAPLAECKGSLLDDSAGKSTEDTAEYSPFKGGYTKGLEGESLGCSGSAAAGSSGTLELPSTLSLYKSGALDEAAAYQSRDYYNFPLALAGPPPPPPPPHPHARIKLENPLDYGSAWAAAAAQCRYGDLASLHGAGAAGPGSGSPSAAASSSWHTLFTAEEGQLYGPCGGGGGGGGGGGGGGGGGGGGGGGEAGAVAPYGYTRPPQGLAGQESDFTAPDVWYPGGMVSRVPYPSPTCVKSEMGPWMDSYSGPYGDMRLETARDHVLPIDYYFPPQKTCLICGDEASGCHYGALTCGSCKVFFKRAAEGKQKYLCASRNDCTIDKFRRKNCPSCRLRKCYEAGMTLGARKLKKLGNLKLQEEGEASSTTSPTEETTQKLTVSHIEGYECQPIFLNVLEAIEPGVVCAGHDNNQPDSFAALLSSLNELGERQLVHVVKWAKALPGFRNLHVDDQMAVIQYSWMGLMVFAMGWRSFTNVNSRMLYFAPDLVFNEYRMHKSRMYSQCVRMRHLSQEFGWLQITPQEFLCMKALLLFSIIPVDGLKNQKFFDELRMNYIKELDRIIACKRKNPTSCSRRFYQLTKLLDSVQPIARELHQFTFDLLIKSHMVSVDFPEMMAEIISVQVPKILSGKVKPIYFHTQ

The first assay has as its target Androgen receptor (Homo sapiens) (UniProt P10275). The experiment in a line: qHTS assay to identify small molecule antagonists of the androgen receptor (AR) signaling pathway (AID 743035; active = well fitted inhibition curve with a large enough effect in the signal ratio in the repeat runs, not every such curve was filed as active; the % refers to the signal ratio; note: potency is the fitted concentration of half-maximal effect). Conditions: HEK293 AR-UAS-bla, R1881-stimulated, beta-lactamase FRET, 16 h; series mostly up to 58.5 µM; activity change, negative = inhibition: at the top concentration. The gist of the method:
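Using qHTS, AR-UAS-bla GripTite HEK293 cells received compound, then R1881, and were cultured 16 h at 37C/5% CO2 before a 2 h room-temperature LiveBLAzer B/G FRET substrate step and fluorescence measurement.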
As to `OC(CN1CCCCC1)c1cc(-c2ccccc2)on1` (configuration not stated), the “activity change, negative = inhibition” value was 0.485%.
Consider `CC[C@H]1NC(=O)[C@@H](NC(=O)c2ncccc2O)[C@@H](C)OC(=O)[C@H](c2ccccc2)NC(=O)[C@@H]2CC(=O)CCN2C(=O)[C@H](Cc2ccccc2)N(C)C(=O)[C@@H]2CCCN2C1=O`, for which the “activity change, negative = inhibition” value is -1.13%.
In the case of `Nc1nc2c(c(=O)[nH]1)N(C=O)C(CNc1ccc(C(=O)N[C@@H](CCC(=O)O)C(=O)O)cc1)CN2` (some centres not stated), the “activity change, negative = inhibition” value is 0.14% [at 27 µM].
For the compound `CCc1ccc(S(=O)(=O)O)cc1`, the “activity change, negative = inhibition” value is 0.0419%.
`OC[C@H]1O[C@@H](O[C@H]2[C@H](O)[C@@H](O)[C@H](O)O[C@@H]2CO)[C@H](O)[C@@H](O)[C@@H]1O`: the “activity change, negative = inhibition” value was 31.1%.
Turning to `CC[C@]1(O)CC2CN(CCc3c([nH]c4ccccc34)[C@@](C(=O)OC)(c3cc4c(cc3OC)N(C)[C@H]3[C@@](O)(C(N)=O)[C@H](O)[C@]5(CC)C=CCN6CC[C@]43[C@@H]65)C2)C1` (some centres not stated), the Potency is 213 nM (active).
Take `CC1(C)S[C@@H]2[C@H](NC(=O)[C@H](NC(=O)N3CCN(S(C)(=O)=O)C3=O)c3ccccc3)C(=O)N2[C@H]1C(=O)O`: the “activity change, negative = inhibition” value was 30.4%.
With `CN1c2c(nc(N)[nH]c2=O)NCC1CNc1ccc(C(=O)NC(CCC(=O)O)C(=O)O)cc1` (configuration not stated), the “activity change, negative = inhibition” value was 5.76%.
`Cc1cccc(C)c1NC(=O)NC1=CCCN1C`: the “activity change, negative = inhibition” value is -19.8%.

For another assay the target is unchanged. The experiment in a line: qHTS assay to identify small molecule agonists of the androgen receptor (AR) signaling pathway (AID 743036; active = well fitted activation curve with a large enough effect in the signal ratio in the repeat runs, with a control signal flat, not every such curve was filed as active; the % refers to the signal ratio). The following applies: HEK293 AR-UAS-bla GripTite, beta-lactamase FRET ratio, 16 h; series mostly up to 62.4 µM; activation: at the top concentration. Put shortly:
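Activation was read as beta-lactamase FRET signal from LiveBLAzer B/G substrate, added for 2 h at room temperature. Before that, GeneBLAzer AR-UAS-bla GripTite (HEK293) cells had 16 h compound exposure at 37C.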
Consider `CC[C@H]1NC(=O)[C@@H](NC(=O)c2ncccc2O)[C@@H](C)OC(=O)[C@H](c2ccccc2)NC(=O)[C@@H]2CC(=O)CCN2C(=O)[C@H](Cc2ccccc2)N(C)C(=O)[C@@H]2CCCN2C1=O`, for which the “activation” value was -0.291%.
In the case of `NC(=O)c1ccc[n+]([C@@H]2O[C@H](COP(=O)([O-])OP(=O)(O)OC[C@H]3O[C@@H](n4cnc5c(N)ncnc54)[C@H](O)[C@@H]3O)[C@@H](O)[C@H]2O)c1`, the “activation” value was 5.72% [at 29.2 µM].
Consider `C=C1CC[C@H](O)CC1=C/C=C1\CCC[C@]2(C)[C@@H]([C@H](C)CC[C@@H](O)C(C)(C)O)CC[C@@H]12`, for which the “activation” value was -1.46%.
With `CCc1ccc(S(=O)(=O)O)cc1`, the “activation” value is -0.291%.
In the case of `Cc1cccc(C)c1NC(=O)NC1=CCCN1C`, the “activation” value is 0.0793%.
Take `Cc1cc(C)c(NC(=O)C[C@H](CC(=O)O)c2cccc3ccccc23)c(C(=O)N2CCC3(CCCC3)CC2)c1`: the “activation” value was -14%.

A further assay shares this target. Nature of the assay: qHTS assay to identify small molecule agonists of the androgen receptor (AR) signaling pathway using the MDA cell line (AID 743040; note: nearly all actives have a fitted effect of over 20% in size; note: potency is the fitted concentration of half-maximal effect). The following applies: MDA-kb2 AR-luc cells, MMTV luciferase, 16 h; series mostly up to 70.3 µM; activity change: at the top concentration. Put shortly: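 Cells plated, 5 h at 37C/0% CO2; compound or DMSO pinned; 16 h at 37C; ONE-Glo added; luminescence measured after 30 min at room temperature. Reporter line: MDA-kb2 with MMTV-luciferase responsive to AR and GR.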
Take `CC[C@H]1NC(=O)[C@@H](NC(=O)c2ncccc2O)[C@@H](C)OC(=O)[C@H](c2ccccc2)NC(=O)[C@@H]2CC(=O)CCN2C(=O)[C@H](Cc2ccccc2)N(C)C(=O)[C@@H]2CCCN2C1=O`: the “activity change” value was 3.13%.
Turning to `NC(=O)c1ccc[n+]([C@@H]2O[C@H](COP(=O)([O-])OP(=O)(O)OC[C@H]3O[C@@H](n4cnc5c(N)ncnc54)[C@H](O)[C@@H]3O)[C@@H](O)[C@H]2O)c1`, the “activity change” value is -1.19% [at 32.5 µM, hits give high values].
For `O=C(O)CN(CC(=O)O)CC1=CC2C(=CC1=O)Oc1cc(O)c(CN(CC(=O)O)CC(=O)O)cc1C21OC(=O)c2ccccc21` (configuration not stated), the “activity change” value is 0.923%.
Turning to `C=C1CC[C@H](O)CC1=C/C=C1\CCC[C@]2(C)[C@@H]([C@H](C)CC[C@@H](O)C(C)(C)O)CC[C@@H]12`, the “activity change” value was -11.1%.
Regarding `N#CC(c1ccc(Cl)cc1)c1c(Cl)cc(-n2ncc(=O)[nH]c2=O)cc1Cl` (configuration not stated), the “activity change” value was -1.82%.
On to `Nc1nc2c(c(=O)[nH]1)N(C=O)C(CNc1ccc(C(=O)N[C@@H](CCC(=O)O)C(=O)O)cc1)CN2` (some centres not stated), for which the “activity change” value was -1.24% [at 32.5 µM, hits give high values].
Regarding `CCc1ccc(S(=O)(=O)O)cc1`, the “activity change” value was 4.08%.
As for `C[C@@H]1C[C@H]2[C@@H]3CCC4=CC(=O)C=C[C@]4(C)[C@@]3(F)[C@@H](O)C[C@]2(C)[C@@]1(O)C(=O)COC(=O)c1cccc(S(=O)(=O)O)c1`, the Potency was 0.0841 µM (active).
Consider `OC[C@H]1O[C@@H](O[C@H]2[C@H](O)[C@@H](O)[C@H](O)O[C@@H]2CO)[C@H](O)[C@@H](O)[C@@H]1O`, for which the “activity change” value is -0.64%.
With `CC[C@]1(O)CC2CN(CCc3c([nH]c4ccccc34)[C@@](C(=O)OC)(c3cc4c(cc3OC)N(C)[C@H]3[C@@](O)(C(N)=O)[C@H](O)[C@]5(CC)C=CCN6CC[C@]43[C@@H]65)C2)C1` (some centres not stated), the “activity change” value is -5.88%.
Consider `COc1ccc(C2NC(=S)N3C(c4ccc(OC)c(OC)c4)NC(=S)N23)cc1OC` (configuration not stated), for which the “activity change” value is -3.92%.
Consider `CC1(C)S[C@@H]2[C@H](NC(=O)[C@H](NC(=O)N3CCN(S(C)(=O)=O)C3=O)c3ccccc3)C(=O)N2[C@H]1C(=O)O`, for which the Potency was 29.8 µM (active).
`CN1c2c(nc(N)[nH]c2=O)NCC1CNc1ccc(C(=O)NC(CCC(=O)O)C(=O)O)cc1` (configuration not stated): the “activity change” value was -0.102%.
With `COc1cc(NCCCC(C)N)c2ncccc2c1` (configuration not stated), the “activity change” value is 4.23%.
`CO[C@H]1C[C@@H]2CC[C@@H](C)[C@@](O)(O2)C(=O)C(=O)N2CCCC[C@H]2C(=O)O[C@H]([C@H](C)C[C@@H]2CC[C@@H](OCCO)[C@H](OC)C2)CC(=O)[C@H](C)/C=C(\C)[C@@H](O)[C@@H](OC)C(=O)[C@H](C)C[C@H](C)/C=C/C=C/C=C/1C`: the “activity change” value was -12.4%.
For `Cc1cccc(C)c1NC(=O)NC1=CCCN1C`, the “activity change” value was -0.747%.
As to `Cc1cc(C)c(NC(=O)C[C@H](CC(=O)O)c2cccc3ccccc23)c(C(=O)N2CCC3(CCCC3)CC2)c1`, the “activity change” value is 0.206%.
